Compound activity from PubChem.
Rows were chosen to be rich in hits. Some 2.3% of all compounds tested hit in one or more screens of this group.
ATXN2 expr inh = inhibitors of ATXN2 expression; HEK-293 ATXN2-luciferase reporter, luminescence, 24 h; Potency, µM (doses to about 57 µM), for inactives: at the highest dose activity change, negative = inhibition, actives largely listed as inhibitors; 360,000 tested, 0.72% active; AID 1745845; also: % is scaled to controls: 0 for no effect and ±100 for the full control effect; nearly all actives have a fitted effect of over 55% in size
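qHTS (up to 57 uM final) was run with 24 h compound exposure of reporter cells at 37 °C. Each well was multiplexed: SteadyGlo luminescence measured ATXN2-luciferase expression after a fluorogenic Gly-Phe-AFC viability readout (25 uM final).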
HepG2 tox-1 = HepG2 cytotoxicity, counter-screen for TGF-b inhibitors. Potency, µM (series often up to 46.1 µM), for the others: at the top dose activity change, negative = cytotoxicity, hits mostly cytotoxic. 410,000 tested, 0.76% active. HepG2 CAGA-GFP viability, ATP luminescence, 18 h
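HepG2 CAGA-GFP cells (1000/well, DMEM with 1% FBS) received compound, then TGF-beta at 500 pg/mL final, and were incubated 18 hours at 37 degrees C. Viability was read by CellTiter-Glo luminescence. Media-only wells were set as complete cell-killing and DMSO as no toxicity.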
S2 tox = cell viability loss in ATXN counter-screen; S2 cells (HEK-293 line with an ATXN2-luciferase reporter) viability, CellTiter-Fluor protease fluorescence, 24 h; Potency, µM (highest dose often 56.7 µM), most hits filed as cytotoxic; 400,000 tested, 0.49% active; AID 651635; also: nearly all actives have a fitted effect of over 40% in size
TGFb SMAD3 inh = inhibitors of TGF-b signaling. Potency, µM (highest dose often 46.1 µM), without a hit: top-dose activity, negative = inhibition, usual class: inhibitors. HepG2 CAGA-GFP TGF-b/SMAD3 reporter, GFP fluorescence, 18 h; TGF-beta stimulated, 500 pg/mL final. AID 588855. 410,000 tested, 1.2% active; also: % is scaled to controls: 0 for no effect and ±100 for the full control effect; nearly all actives have a fitted effect of over 65% in size
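First, reporter cells (HEPG2 CAGA-GFP) rested 2 h at 37 degrees C. Next, compounds were pinned in and TGF-beta added to 500 pg/mL final. After 18 h, GFP was imaged per cell and summed per well.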
TGFb confirm = TGF-b pathway inhibition, cherry-pick retest; shares compounds with TGFb SMAD3 inh; HepG2 CAGA-GFP TGF-b reporter, GFP fluorescence, 18 h; cells stimulated with TGF-beta, 500 pg/mL; Potency, µM (series often up to 46.1 µM), for the others: at the highest dose activity, negative = inhibition, usual class: inhibitors; 1,600 tested, 63% active; also: % is scaled to controls: 0 for no effect and ±100 for the full control effect; nearly all actives have a fitted effect of over 65% in size
HepG2 tox-2 = toxic to HepG2 cells in TGF-b counterscreen; shares compounds with TGFb SMAD3 inh; HepG2 CAGA-GFP viability, ATP luminescence, 18 h; cells stimulated with TGF-beta, 500 pg/mL; Potency, µM (titrated, usually from 46.1 µM), for inactives: at the highest dose activity, negative = cytotoxicity, hits mostly inhibitors; 1,600 tested, 27% active; also: % is scaled to controls: 0 for no effect and ±100 for the full control effect; nearly all actives have a fitted effect of over 70% in size
TGFb CCL64 inh = blocks TGF-b signaling in CCL64 reporter cells; shares compounds with TGFb SMAD3 inh; CCL64 CAGA-GFP reporter, TGF-b stimulated, GFP fluorescence, 18 h; Potency, µM (doses to about 46.1 µM), for the others: at the highest dose activity, negative = inhibition, most hits filed as inhibitors; 1,600 tested, 41% active; AID 720536; also: nearly all actives have a fitted effect of over 65% in size
TGFb COP inh = validation of TGF-b inhibitors in HepG2 COP promoter reporter | shares compounds with TGFb SMAD3 inh | 1,600 tested, 3% active | HepG2 COP-GFP TGF-b reporter, GFP fluorescence, 18 h; cells stimulated by added recombinant TGF-beta | Potency, µM (top dose mostly 46.1 µM), inactives show at the top dose activity, negative = inhibition, usual class: inhibitors; also: nearly all actives have a fitted effect of over 70% in size
Active calls of the source: *; i = inactive; ? = inconclusive; · = not tested or not shown. Calls follow the shape of the dose curve; as a rule, active = well fitted curve in the direction sought with a large enough effect; inconclusive = small, poorly fitted or top-dose-only effect, or another doubt; inactive = no such curve, though single readings can be large; an effect the other way counts as inactive or inconclusive. Potency is read from the fitted curve at half-maximal effect.

SMILES	ATXN2 expr inh	HepG2 tox-1	S2 tox	TGFb SMAD3 inh	TGFb confirm	HepG2 tox-2	TGFb CCL64 inh	TGFb COP inh
COc1ccc2[nH]c3c(c2c1)CCN1C(=O)C(CC(=O)NCCC2=CCCCC2)C[C@H](C(=O)N2CCCCC2)[C@@]31C (stereo partly drawn)	-0.7%	-35.7%	i	7.94µM*	?	-8.1%	-13.0%	27.2%
CCn1c(SC(C)C(=O)NCc2ccco2)nnc1-c1ccccc1 (stereo not drawn)	·	12.3%	·	13.2%	·	·	·	·
COc1ccc(C2/C=C\CN(Cc3ccccc3)C(C)C(=O)N2Cc2ccc(F)cc2)cc1 (stereo not drawn)	·	-4.0%	·	?	·	·	·	·
O=C(Nc1ccccc1Cl)Nc1ccccc1Cl	4.9%	6.1%	i	8.0%	·	·	·	·
C(=N\N(Cc1ccccc1)c1ccccc1)/c1cccnc1	-27.9%	-11.8%	i	?	·	·	·	·
CCCCCCCN(c1ccccc1)[C@@H]1C[C@H]2CCCC(=O)N3CC[C@@H](C1)[C@@H]23	?	11.2µM*	·	10µM*	?	?	20.6µM*	20.6µM*
CCN(CC)C(=O)[C@H]1C[C@H](CC(=O)NCc2cccc(C(F)(F)F)c2)C(=O)N2CCc3c([nH]c4cc(-c5ccco5)ccc34)[C@]12C	?	-38.3%	?	10µM*	9.2µM*	16.4µM*	11.6µM*	35.1%
Cc1c(Cl)cccc1-n1ncc(C(=O)NC2CCCCC2)c1C1CCN(C(=O)OC(C)(C)C)CC1	10.6%	-12.4%	i	-8.3%	·	·	·	·
CC1CN(CC(=O)N2CCN(Cc3nccn3C)CC2)Cc2cc(Cl)ccc2O1 (stereo not drawn)	·	·	i	·	·	·	·	·
Cc1cc(=O)oc2c(C)c(OC(C)C(=O)NCC(O)c3ccccc3)ccc12 (stereo not drawn)	0.0%	-2.1%	i	-2.5%	·	·	·	·
CCN(CC)CCC(c1ccc(N(C)C)cc1)c1c(OC)cc(OC)c2c(C)cc(=O)oc12 (stereo not drawn)	·	-25.4%	·	-22.7%	·	·	·	·
COc1cccc(CNc2nc3cc(-c4ccsc4)sc3c(=O)n2C)c1OC	?	3.0%	?	?	?	?	?	19.9%
COc1ccc(CN2CCN(C(C)=O)CC2)cc1OC1CCN(C(=O)c2ccc3ccccc3n2)CC1	·	·	i	·	·	·	·	·
COc1cccc(NC(=O)C(NCCC(C)C)c2ccccc2)c1 (stereo not drawn)	-7.0%	-30.8%	i	12.6µM*	?	-5.2%	-27.9%	-6.3%
CCN(CC)C(=O)[C@H]1CC(CC(=O)NCc2cccc(C(F)(F)F)c2)C(=O)N2CCc3c([nH]c4ccc(OC)cc34)[C@]12C (stereo partly drawn)	?	-4.4%	?	8.91µM*	32.6µM*	-29.2%	?	5.9%
C[C@]12c3[nH]c4cc(-c5ccco5)ccc4c3CCN1C(=O)[C@@H](CC(=O)NCCc1ccccn1)C[C@@H]2C(=O)N1CCCCC1	-22.9%	-2.3%	i	?	?	-21.2%	-27.1%	32.4%
CNC(=O)c1ccc2nc(-c3ccco3)c(-c3ccco3)nc2c1	·	-37.0%	·	-13.1%	·	·	·	·
